# FMDV antiviral – High Throughput Screening for Foot and Mouth Disease Virus Antivirals; AID 1159524, 2015; Potency, µM (series often up to 57.9 µM), most hits filed as inhibitors; FMDV antiviral cell-based qHTS; 410,000 tested, 1.2% active; calls by dose curve; tested in HEK293T cells; also: read-out not given here; nearly all actives have a fitted effect of over 45% in size
# HCV inhibitor – qHTS Assay for Inhibitors of Hepatitis C Virus (HCV) | AID 651820, 2012 | Potency, µM (doses to about 41.8 µM), hits mostly inhibitors | 340,000 tested, 3.4% active | Huh7.5.1 HCVcc-Cre infection, luciferase reporter, 44 h
#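 Infectious HCVcc-Cre (~0.5 moi) was added to cells just after compound, with cells seeded 4 h earlier at 1,000 per well. Luciferase activity after 44 h culture reported infection; substrate was incubated 15 min at room temperature before reading.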
# Vaccinia mCherry – qHTS for Stage-Specific Inhibitors of Vaccinia Orthopoxvirus: mCherry Reporter Primary qHTS. 310,000 tested, 0.63% active. Potency, µM (titrated, usually from 36.5 µM), hits mostly inhibitors. AID 720579, 2013. Vaccinia virus mCherry reporter infection, fluorescence; calls by dose curve; tested in A549 cells; also: nearly all actives have a fitted effect of over 35% in size
# Giardia FBPA inh – qHTS Assay for Inhibitors of Fructose-1,6-bisphosphate Aldolase from Giardia Lamblia | purified Giardia FBPA | Potency, µM (doses to about 59.6 µM), most hits filed as inhibitors | 290,000 tested, 0.71% active | AID 2451, 2010; also: nearly all actives have a fitted effect of over 55% in size
# Target sequence (A8B2U2 whole entry, looked up): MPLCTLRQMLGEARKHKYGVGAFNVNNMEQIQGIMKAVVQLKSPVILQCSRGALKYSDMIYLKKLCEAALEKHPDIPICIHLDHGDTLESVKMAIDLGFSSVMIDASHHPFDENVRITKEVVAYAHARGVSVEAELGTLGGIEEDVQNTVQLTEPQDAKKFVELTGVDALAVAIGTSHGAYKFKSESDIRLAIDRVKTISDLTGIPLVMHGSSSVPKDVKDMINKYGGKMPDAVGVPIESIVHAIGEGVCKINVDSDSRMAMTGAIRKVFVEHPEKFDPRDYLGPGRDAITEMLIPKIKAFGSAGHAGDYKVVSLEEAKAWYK
#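 Giardia FBPA (40 nM reagent) was preincubated 10 min at RT with compound (up to 57.5 uM final), then substrate plus GAPDH/TPI/NAD/arsenate coupling system with diaphorase/resazurin was added; resorufin fluorescence (525/598 nm) was read after 20 min.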
# Vaccinia Venus – qHTS for Stage-Specific Inhibitors of Vaccinia Orthopoxvirus: Venus Reporter Primary qHTS; Potency, µM (titrated, usually from 36.5 µM), most hits filed as inhibitors; Vaccinia virus Venus reporter expression, fluorescence; 330,000 tested, 0.46% active; calls by dose curve; tested in A549 cells; also: nearly all actives have a fitted effect of over 30% in size
# HCMV antiviral – qHTS Assay for inhibitors of the human cytomegalovirus (HCMV). HFF cells, HCMV-luciferase reporter, 72 h; stronger effect = lower value. 410,000 tested, 4.5% active. activity change, negative = inhibition, % at 57.5 µM; in the data active = activity change below about -60%; inconclusive = no clear call, values can overlap the other calls; inactive = above about -39%
#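 Two-dose cell screen: HFF monolayers treated with compounds and infected with luciferase-expressing HCMV at 1 PFU/cell, 72 h at 37C, then lysed for luciferase measurement.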
# A number is an active result; . = inactive; ? = inconclusive; / = no result given; ! = repeats disagree. In the library only some 7.5% were active in any assay of this set; here they are far more common. Unless noted, calls follow the shape of the dose curve; as a rule, active = well fitted curve in the direction sought with a large enough effect; inconclusive = small, poorly fitted or top-dose-only effect, or another doubt; inactive = no such curve, though single readings can be large; an effect the other way counts as inactive or inconclusive.
SMILES,FMDV antiviral,HCV inhibitor,Vaccinia mCherry,Giardia FBPA inh,Vaccinia Venus,HCMV antiviral
O=C(c1cccc(Cl)c1)N1CCCC(c2ccc(Cl)cc2)=N1,/,7.9µM,.,.,.,.
O=C(Nc1ccc(SC(F)F)cc1)c1cc(-c2ccc3c(c2)OCCO3)on1,?,/,.,/,.,-66
O=C(Nc1cccc(O)c1)c1cc(-c2ccccc2Cl)on1,11µM,.,.,.,.,.
O=S(=O)(c1ccc(NC(=S)NN=C(Cc2ccccc2)Cc2ccccc2)cc1)N1CCOCC1,.,10µM,.,.,.,.
COc1ccc(Nc2nc(-c3sc(N)nc3C)cs2)cc1,.,?,/,.,/,.
C=CCC[C@H](Cc1ccc(F)cc1)C(=O)OC[C@H](Cc1c[nH]c2ccccc12)NC(=O)[C@@H](CC=C)CC(=O)N[C@H](CO)Cc1ccccc1,?,?,.,/,11.2µM,.
C/C(CCc1oc2c(Br)cc(Br)cc2c1-c1ccc(C)o1)=N\O,/,?,.,.,.,.
CC(C)Oc1ccc(CNC(=O)c2ccc(CN3CC(=O)N4CCCCC4C3=O)cc2)cc1 (stereo not given),.,/,.,/,.,.
C=CCn1c(O)c(N=NC(=S)Nc2ccccc2F)c2ccccc21,.,10µM,/,.,/,-92.8
CC(=O)N1c2ccccc2C(=O)C1N1CCN(c2cccc(C(F)(F)F)c2)CC1 (stereo not given),.,/,.,/,.,?
CC(=O)c1ccc(-c2ccc3c4c(ccc3c2)OC(CNC(=O)C(C)N2CCOCC2)C4)s1 (stereo not given),.,/,.,/,.,/
Cc1ccsc1C(=O)Nc1cc(C(C)(C)C)nn1-c1ccccc1,.,?,/,.,/,-109.7
COc1ccc2[nH]cc(/C=N/NS(=O)(=O)c3ccc(C)cc3)c2c1,.,11µM,/,.,/,-64
N#C/C(=C/c1ccc(N2CCCCCC2)o1)c1cccc(F)c1,.,?,/,?,/,-80.8
COC(=O)C1CCN(Cc2ccc3c(c2)CN(C(=O)c2cc(C4CC4)on2)CCO3)CC1,.,/,.,/,.,/
Cc1ccccc1Nc1scc(-c2ccc(Cl)cc2)[n+]1-c1ccccc1C,.,.,/,.,/,.
C=CCn1c(O)c(N=NC(=O)c2ccccc2NS(=O)(=O)c2cccs2)c2ccccc21,.,.,.,.,.,-95.1
Cc1cc(C)n(-c2nc(-n3nc(C)cc3C)c3c4c(sc3n2)COC(C)(C)C4)n1,/,/,/,.,/,.
COc1ccc(-c2cc(-c3ccccc3)nc(SCC(=O)Nc3nccs3)c2C#N)cc1,.,.,.,.,.,.
Cn1cnnc1SCC(=O)N1N=C2/C(=C/c3ccco3)CCCC2C1c1ccco1 (stereo not given),.,.,.,.,.,-61
NS(=O)(=O)c1ccc(CCNC(=O)c2ccccc2Cc2ccccc2)cc1,.,.,/,/,/,-61
C#CC(C)(CC)NC(=O)Cn1nnc(-c2cccc(C(F)(F)F)c2)n1 (stereo not given),.,.,.,.,.,?
CCOC(=O)Cc1c(C)nc(N)[nH]c1=O,.,?,.,.,.,.
COc1ccc(CN2CCN(Cc3nc4ccccc4s3)CC2CCO)c(C)c1C (stereo not given),?,6.3µM,/,.,/,.
CC12CCC(C(=O)N/N=C/c3ccc(O)cc3O)(OC1=O)C2(C)C (stereo not given),.,.,14.1µM,.,.,.
SMILES,FMDV antiviral,HCV inhibitor,Vaccinia mCherry,Giardia FBPA inh,Vaccinia Venus,HCMV antiviral
COc1ccc(-c2cc(C(=O)O)c3sc(N4CCCCC4)nc3n2)cc1OC,.,.,.,.,.,.
CC[C@H](C)[C@H](NC(=O)[C@H](CCC(=O)O)NC(=O)[C@H](CO)NC(=O)[C@@H](NC(=O)[C@@H](N)CO)C(C)C)C(=O)N[C@@H](CCC(N)=O)C(=O)N[C@@H](CC(C)C)C(=O)N[C@@H](CCSC)C(=O)N[C@@H](Cc1cnc[nH]1)C(=O)N[C@@H](CC(N)=O)C(=O)N[C@@H](CC(C)C)C(=O)NCC(=O)N[C@@H](CCCCN)C(=O)N[C@@H](Cc1cnc[nH]1)C(=O)N[C@@H](CC(C)C)C(=O)N[C@@H](CC(N)=O)C(=O)N[C@@H](CO)C(=O)N[C@@H](CCSC)C(=O)N[C@@H](CCC(=O)O)C(=O)N[C@@H](CCCNC(=N)N)C(=O)N[C@H](C(=O)N[C@@H](CCC(=O)O)C(=O)N[C@@H](Cc1c[nH]c2ccccc12)C(=O)N[C@@H](CC(C)C)C(=O)N[C@@H](CCCNC(=N)N)C(=O)N[C@@H](CCCCN)C(=O)N[C@@H](CCCCN)C(=O)N[C@@H](CC(C)C)C(=O)N[C@@H](CCC(N)=O)C(=O)N[C@@H](CC(=O)O)C(=O)N[C@H](C(=O)N[C@@H](Cc1cnc[nH]1)C(=O)N[C@@H](CC(N)=O)C(=O)N[C@@H](Cc1ccccc1)C(=O)N[C@H](C(=O)N[C@@H](C)C(=O)N[C@@H](CC(C)C)C(=O)NCC(=O)O)C(C)C)C(C)C)C(C)C,/,/,/,.,/,/
Cc1nnnn1/C(=C\c1ccccc1)C(=O)OCC(=O)N(C)C1CCS(=O)(=O)C1 (stereo not given),.,.,.,.,.,/
Cc1ccc(CNC(=O)CN(c2ccc(Cl)cc2)S(C)(=O)=O)cc1,.,.,/,.,/,.
Cc1ccc(-c2nnc(SCC(=O)Nc3ccccc3F)o2)cc1,.,.,.,.,.,-94.9
CCN(CC)S(=O)(=O)c1ccc(Oc2ccccc2OC)cc1,.,?,.,.,.,.
COc1ccc(OC)c(Nc2nc(-c3cccs3)cs2)c1,/,14µM,.,.,.,.
COCc1ccc(-c2c(-c3cc(OC)cc(OC)c3)oc(=O)c3cc(OC)c(OC)cc23)cc1,.,?,.,/,.,.
CC(C)n1c(SCC(=O)N2c3ccccc3Sc3ccccc32)nc2c1c(=O)n(C)c(=O)n2C,/,11µM,.,.,.,.
Cc1ccc(CN2C3=NCCCN3c3ccccc32)cc1,.,?,.,.,.,.
NC(=O)C1(N2CCCCC2)CCN(c2nc(-c3ccccc3)cs2)CC1,?,?,/,.,?,.
COc1ccc(CNc2nc(-c3cccc(C#N)c3)nc3ccccc23)c(OC)c1,.,/,/,.,/,/
O=C1COc2ccc(C(=O)CSc3ccccc3C(=O)O)cc2N1,.,.,/,.,/,.
COc1ccc(OC)c(/C=N/NC(=O)CCN2CCN(C(c3ccccc3)c3ccccc3)CC2)c1,.,10µM,?,.,?,.
C[C@H](NC(=O)OCc1ccccc1)C(=O)NNC(=O)[C@H](Cc1ccccc1)NC(=O)OC(C)(C)C,.,.,.,.,.,.
CCOc1cnc(-c2ccc(Cl)cc2)o1,.,.,/,.,.,.
N#CCCn1c(=O)c(-c2cccs2)nc2cnc(Oc3cccc(Cl)c3)nc21,.,/,/,.,/,/
O=C(Nc1cc(S(=O)(=O)N2CCCC2)ccc1OCC(F)(F)F)c1ccncc1,.,/,.,/,.,.
CCC(=O)NCc1nc2ccccc2n1Cc1ccccc1F,.,.,/,.,/,-99.4
COC(=O)c1cc(NC(=O)CC2CCCC2)cc(C(=O)OC)c1,.,.,.,.,.,-63.7
CCOC(=O)c1sc(=S)n(-c2ccccc2)c1C,.,.,.,.,.,.
CCOC(=O)c1c(N)sc(N)c1C(=O)OCC,31.6µM,.,.,?,.,.
O=C(COC(=O)/C=C/c1ccccc1[N+](=O)[O-])NCc1ccco1,.,.,?,/,.,.
COc1ccc(C2=Nc3ccccc3N(C(=O)c3ccc4c(c3)OCO4)C2C(=O)NCc2ccccc2)cc1 (stereo not given),.,/,?,/,.,-71
CCOC(=O)C1CCN(C(=O)c2ccc(OCC(=O)Nc3cccc(C(F)(F)F)c3)c(OC)c2)CC1,?,2.8µM,.,/,.,-70
SMILES,FMDV antiviral,HCV inhibitor,Vaccinia mCherry,Giardia FBPA inh,Vaccinia Venus,HCMV antiviral
C=CCC[C@@H](Cc1ccc(F)cc1)C(=O)OC[C@H](Cc1c[nH]c2ccccc12)NC(=O)[C@@H](CC=C)CC(=O)N[C@H](CO)Cc1ccccc1,.,.,.,/,?,.
Cc1noc(C)c1C(=O)N1CCC1(C)C(=O)NS(=O)(=O)c1ccccc1Cl (stereo not given),.,/,.,/,.,.
O=C(N1CCN(c2ccc(F)cc2)CC1)C1(c2cccs2)CCOCC1,.,.,.,.,.,.
COc1ccc(CC(=O)Nc2ccccc2-c2ccccc2)cc1OC,?,?,.,.,.,.
Cc1ccc(Cn2ncc3c(N4CCN(CC#N)CC4)ncnc32)cc1,32µM,?,.,.,.,.
O=S(=O)(c1ccc(NC(=S)NCCc2ccccc2)cc1)N1CCOCC1,.,.,.,.,.,.

# High-throughput results (PubChem BioAssay)
